Laboratory results taken from PubChem BioAssay (NCI).
About 79,000 compounds went through this panel and 15% of them were active in at least one assay; those are over-represented in the sample as a whole. Active and inactive are the calls of the source. No stated cut-off is given here; in the data, active means growth inhibition above about 70%; inactive means the rest.

Legend:
[1] = NCI Yeast Anticancer Drug Screen. Data for the rad52 strain (AID 147);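 further: 0% = growth of vehicle-treated control cultures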; details: S. cerevisiae rad52 mutant growth inhibition, active compounds read high
Summary of the method: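 Here a repair-compromised yeast strain receives each compound; its growth is then quantified and normalised to vehicle-only controls.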

[2] = NCI Yeast Anticancer Drug Screen. Data for the wt1 strain (AID 149);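 further: 0% = growth of vehicle-treated wt1 cultures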; details: S. cerevisiae wt1 strain (SPY 50644) growth inhibition, active compounds read high
Summary of the method: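 Vehicle-normalised growth inhibition; strain wt1; compound exposure.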

[3] = NCI Yeast Anticancer Drug Screen. Data for the rad50EPP+ strain (AID 151);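 further: 0% = growth of vehicle-treated control cultures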; details: S. cerevisiae rad50 mutant strain, active compounds read high
Summary of the method: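 Read-out is yeast growth inhibition relative to vehicle; cells used were the rad50EPP+ strain.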

[4] = NCI Yeast Anticancer Drug Screen. Data for the mgt1 strain (AID 153); details: S. cerevisiae mgt1 mutant growth inhibition, active compounds read high
Summary of the method: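 Measured: inhibition of mgt1 yeast growth by compound, normalized to vehicle-treated cultures.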

[5] = NCI Yeast Anticancer Drug Screen. Data for the rad50 strain (AID 155);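 further: 0% = growth of vehicle-only cultures of the same strain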; details: S. cerevisiae rad50 strain growth inhibition, active compounds read high
Summary of the method: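 A DNA repair-deficient yeast mutant serves as the test organism; compound-induced growth inhibition is calculated against vehicle-treated cells.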

[6] = NCI Yeast Anticancer Drug Screen. Data for the mec2-1 strain (AID 157); details: S. cerevisiae mec2-1 strain, active compounds read high
Summary of the method: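 Using mec2-1 yeast: add compound, measure growth, express inhibition versus vehicle-treated cultures.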

[7] = NCI Yeast Anticancer Drug Screen. Data for the sgs1 mgt1 strain (AID 161);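 further: 0% = growth of cultures given vehicle only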; details: S. cerevisiae sgs1 mgt1 strain, active compounds read high
Summary of the method: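 Growth of a repair-deficient yeast mutant was monitored after compound treatment and expressed as inhibition relative to vehicle-treated cultures.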

[8] = NCI Yeast Anticancer Drug Screen. Data for the CLN2oe strain (AID 163);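 further: 0% = growth of vehicle-only control cultures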; details: S. cerevisiae CLN2oe strain, active compounds read high
Summary of the method: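 Whole-cell yeast growth assay. A strain engineered for altered cell-cycle control received compound, and inhibition relative to vehicle-treated cultures was recorded.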

[9] = NCI Yeast Anticancer Drug Screen. Data for the cln2 rad14 strain (AID 165);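 further: 0% = growth equal to vehicle treated cultures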; details: S. cerevisiae cln2 rad14 strain, active compounds read high
Summary of the method: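 Yeast strain cln2 rad14, bearing defects in cell cycle control and DNA repair, serves as the test system; values reflect growth inhibition compared with vehicle.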

[10] = NCI Yeast Anticancer Drug Screen. Data for the bub3 strain (AID 167); details: S. cerevisiae bub3 mutant strain, active compounds read high
Summary of the method: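 Inhibition values come from growth of compound-treated mutant yeast normalised to vehicle-treated controls.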

[11] = NCI Yeast Anticancer Drug Screen. Data for the wt2 strain (AID 169);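 further: 0% = growth of vehicle-treated yeast cultures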; details: S. cerevisiae wt2 strain growth inhibition, active compounds read high
Summary of the method: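 Treated yeast vs. vehicle-treated yeast: growth inhibition determined.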

[12] = NCI Yeast Anticancer Drug Screen. Data for the mlh1 strain (AID 171);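 further: 0% = growth of vehicle-treated control cultures of the same strain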; details: S. cerevisiae mlh1 strain growth inhibition, active compounds read high
Summary of the method: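 A yeast strain with a defined genetic lesion serves as the test organism. Cultures receive compound or vehicle, and growth is measured.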

[13] = NCI Yeast Anticancer Drug Screen. Data for the sgs1 strain (AID 173);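 further: 0% = growth of vehicle-only control cultures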; details: S. cerevisiae sgs1 mutant, active compounds read high
Summary of the method: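 A genetically defined yeast mutant is incubated with the test compound, and its growth is compared to that of the same strain given vehicle.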

[14] = NCI Yeast Anticancer Drug Screen. Data for the mlh1 rad18 strain (AID 175); details: S. cerevisiae mlh1 rad18 strain growth inhibition, active compounds read high
Summary of the method: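 Steps: expose repair-defective yeast to compound; measure growth; express inhibition against vehicle-treated controls.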

[15] = NCI Yeast Anticancer Drug Screen. Data for the rad18 strain (AID 177); details: S. cerevisiae rad18 mutant growth inhibition, active compounds read high
Summary of the method: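 Measured value is growth inhibition of a yeast strain bearing a DNA repair alteration, referenced to vehicle-treated cells.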

[16] = NCI Yeast Anticancer Drug Screen. Data for the rad14 strain (AID 159);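 further: 0% = growth of vehicle-treated control cultures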; details: S. cerevisiae rad14 strain growth inhibition, active compounds read high
Summary of the method: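 Vehicle-treated cultures served as the baseline for growth inhibition of a DNA repair-mutant yeast strain exposed to each compound.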

[17] = at 5.0 µM (retest, dose inferred, filed as 0.5)
[18] = at 50.0 µM (retest, dose inferred, filed as 5.0)

Measured: growth inhibition

CN(CCN(C)Cc1ccccc1)Cc1ccccc1
inactive: [1]; at 1.2 µM -5% | [1]; at 3.7 µM 8% | [1]; at 11.0 µM -4% | [1]; at 33.0 µM 19% | [1]; at 100.0 µM 2% | [2]; at 1.2 µM -16% | [2]; at 3.7 µM -9% | [2]; at 11.0 µM -12% | [2]; at 33.0 µM 0% | [2]; at 100.0 µM 14% | [3]; at 1.2 µM -13% | [3]; at 3.7 µM -3% | [3]; at 11.0 µM -4% | [3]; at 33.0 µM -22% | [3]; at 100.0 µM -40% | [4]; at 1.2 µM -13% | [4]; at 3.7 µM -4% | [4]; at 11.0 µM 14% | [4]; at 33.0 µM 11% | [4]; at 100.0 µM 58% | [5]; at 1.2 µM -18% | [5]; at 3.7 µM -12% | [5]; [17] 40% | [5]; at 11.0 µM -5% | [5]; at 33.0 µM 9% | [5]; at 50.0 µM 24.5% | [5]; at 100.0 µM 6% | [6]; at 1.2 µM -33% | [6]; at 3.7 µM -19% | [6]; [17] 45% | [6]; at 11.0 µM -25% | [6]; at 33.0 µM -6% | [6]; at 50.0 µM 12.9% | [6]; at 100.0 µM 2% | [7]; [17] -1% | [7]; [18] 57% | [7]; at 50.0 µM 51.3% | [8]; at 1.2 µM -12% | [8]; at 3.7 µM -5% | [8]; at 11.0 µM 5% | [8]; at 33.0 µM 18% | [8]; at 100.0 µM 44% | [9]; [17] 16% | [9]; [18] 38% | [9]; at 50.0 µM 31.1% | [10]; at 1.2 µM -31% | [10]; at 3.7 µM -15% | [10]; [17] 14% | [10]; at 11.0 µM -13% | [10]; at 33.0 µM 9% | [10]; [18] 39% | [10]; at 50.0 µM 60.5% | [10]; at 100.0 µM 3% | [11]; at 1.2 µM -17% | [11]; at 3.7 µM -9% | [11]; at 11.0 µM 2% | [11]; at 33.0 µM 1% | [11]; at 100.0 µM 14% | [12]; at 1.2 µM 8% | [12]; at 3.7 µM 4% | [12]; at 11.0 µM 12% | [12]; at 33.0 µM 23% | [12]; at 100.0 µM 52% | [13]; at 1.2 µM -6% | [13]; at 3.7 µM -10% | [13]; at 11.0 µM -10% | [13]; at 33.0 µM 10% | [13]; at 100.0 µM 30% | [14]; [17] 25% | [14]; at 50.0 µM 32.3% | [15]; at 1.2 µM -2% | [15]; at 3.7 µM 14% | [15]; at 11.0 µM 17% | [15]; at 33.0 µM 32% | [15]; at 100.0 µM 35%
active: [5]; [18] 79% | [6]; [18] 81% | [14]; [18] 72%

C[CH2][Sn]([CH2]C)([O]C(=O)C(N)Cc1ccccc1)[O]C(=O)C(N)Cc1ccccc1 (stereo not drawn)
inactive: [1]; at 1.2 µM 1% | [1]; at 3.7 µM -4% | [1]; at 11.0 µM 2% | [1]; at 33.0 µM 14% | [1]; at 100.0 µM 52% | [2]; at 1.2 µM 1% | [2]; at 3.7 µM 1% | [2]; at 11.0 µM 14% | [2]; at 33.0 µM 19% | [2]; at 100.0 µM 54% | [3]; at 1.2 µM -13% | [3]; at 3.7 µM -13% | [3]; at 11.0 µM 9% | [3]; at 33.0 µM -28% | [3]; at 100.0 µM -11% | [4]; at 1.2 µM 6% | [4]; at 3.7 µM -2% | [4]; at 11.0 µM 1% | [4]; at 33.0 µM 23% | [4]; at 100.0 µM 56% | [5]; at 1.2 µM 10% | [5]; at 3.7 µM 3% | [5]; [17] 19% | [5]; at 11.0 µM 14% | [5]; at 33.0 µM 15% | [5]; [18] 20% | [5]; at 50.0 µM 55.8% | [5]; at 100.0 µM 54% | [6]; at 1.2 µM 3% | [6]; at 3.7 µM 3% | [6]; [17] 19% | [6]; at 11.0 µM 0% | [6]; at 33.0 µM 3% | [6]; [18] 36% | [6]; at 100.0 µM 49% | [16]; at 1.2 µM -23% | [16]; at 3.7 µM -11% | [16]; at 11.0 µM -17% | [16]; at 33.0 µM -13% | [16]; at 100.0 µM 7% | [8]; at 1.2 µM 4% | [8]; at 3.7 µM -1% | [8]; at 11.0 µM 10% | [8]; at 33.0 µM 14% | [8]; at 100.0 µM 36% | [9]; [17] 17% | [9]; at 50.0 µM 61.1% | [10]; at 1.2 µM -23% | [10]; at 3.7 µM -25% | [10]; [17] 2% | [10]; at 11.0 µM -39% | [10]; at 33.0 µM -29% | [10]; at 50.0 µM 47.7% | [10]; at 100.0 µM 32% | [11]; at 1.2 µM -15% | [11]; at 3.7 µM -21% | [11]; at 11.0 µM -13% | [11]; at 33.0 µM -2% | [12]; at 1.2 µM 6% | [12]; at 3.7 µM -2% | [12]; at 11.0 µM 1% | [12]; at 33.0 µM 23% | [12]; at 100.0 µM 56% | [13]; at 1.2 µM -8% | [13]; at 3.7 µM 7% | [13]; at 11.0 µM 4% | [13]; at 33.0 µM 0% | [13]; at 100.0 µM 42% | [14]; [17] 17% | [14]; [18] 23% | [14]; at 50.0 µM -22.9% | [15]; at 1.2 µM 3% | [15]; at 3.7 µM 2% | [15]; at 11.0 µM 6% | [15]; at 33.0 µM 22% | [15]; at 100.0 µM 65%
active: [6]; at 50.0 µM 70.5% | [9]; [18] 76% | [10]; [18] 74% | [11]; at 100.0 µM 78%
